The panel holds about 83,000 compounds, 20% with a hit somewhere; the sample as a whole holds those more often.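 In brief: 96-well plates, 48 h treatment, single concentration, percent growth endpoint.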 Unmarked numbers belong to inactive results. Active and inactive are the calls of the source. Rule for the calls: active = growth percent below 10; inactive = the rest.

Some test systems named below: HCT-15 colon; SNB-75 CNS; SNB-19 CNS; U251 CNS; PC-3 prostate; SK-MEL-5 melanoma; UACC-62 melanoma; LOX IMVI melanoma; SK-MEL-28 melanoma; SK-MEL-2 melanoma; EKVX NSCLC; UO-31 renal; TK-10 renal; CAKI-1 renal; A498 renal; CCRF-CEM leukemia; MOLT-4 leukemia; SN12C renal; ACHN renal; HT29 colon.
What all share (assay): NCI-60 one-dose screen, 48 h (100 = growth as untreated, 0 = no growth, -100 = all killed)
Holding throughout (conditions): 10 µM unless noted

For `O=c1nc(Nc2nc3ccccc3s2)[nH]c(=O)c2ccccc12`, the growth with HCT-15 colon is 99.2%; in the assay with SNB-75 CNS, 76.5%; with SNB-19 CNS it was 95.6%; with U251 CNS it was 98.6%; in the assay with PC-3 prostate it was 105%; in the assay on SK-MEL-5 melanoma, 99.6%. Also, the growth in the assay on UACC-62 melanoma was 99%; in the assay on LOX IMVI melanoma it was 95.7%; with SK-MEL-28 melanoma, 110%; in the assay with SK-MEL-2 melanoma, 110%; in the assay on EKVX NSCLC, 95.2%; in the assay with UO-31 renal, 89.4%. Moreover, the growth in the assay with TK-10 renal was 119%; in the assay with CAKI-1 renal, 85.2%; with A498 renal, 77.4%; in the assay on CCRF-CEM leukemia it was 106%; in the assay on MOLT-4 leukemia, 102%.

On to `O=C1NC(=C(Cl)Cl)/C(=N/S(=O)(=O)N2CCCCC2)N1`, for which the growth in the assay on HCT-15 colon was -79% (active); with SNB-75 CNS, 93.5%; with SNB-19 CNS it was 60.9%; in the assay with U251 CNS, -45.1% (active); in the assay on PC-3 prostate it was 28.5%; with SK-MEL-5 melanoma, 82%. Further, the growth in the assay with UACC-62 melanoma was 46.6%; in the assay with LOX IMVI melanoma, -56.6% (active); in the assay with SK-MEL-28 melanoma, -32.7% (active); in the assay with SK-MEL-2 melanoma, 40.7%; with EKVX NSCLC it was -23.9% (active); with SN12C renal it was 23.5%. Besides, the growth in the assay with UO-31 renal was 39.7%; with TK-10 renal, 13.9%; with ACHN renal, 26.8%; with CAKI-1 renal, 46%; in the assay with A498 renal, 132%; in the assay with CCRF-CEM leukemia, -63.3% (active). Further, in the assay with MOLT-4 leukemia, the growth is -48.7% (active).

For `C[C@@H]1CC[C@@]2(OC1)O[C@H]1C[C@H]3[C@@H]4CC=C5C[C@@H](O[C@@H]6O[C@H](CO)[C@@H](O[C@@H]7O[C@@H](CO)[C@H](O)[C@H]7O)[C@H](O)[C@H]6O[C@@H]6O[C@@H](C)[C@H](O)[C@@H](O)[C@H]6O)CC[C@]5(C)[C@H]4CC[C@]3(C)[C@H]1[C@@H]2C`, the growth was -84.8% (active) in the assay with HCT-15 colon; -94.3% (active) in the assay on SNB-75 CNS; -81.7% (active) in the assay with SNB-19 CNS; -97.7% (active) in the assay with U251 CNS; -89.7% (active) with SK-MEL-5 melanoma; -98% (active) in the assay on UACC-62 melanoma. Further, the growth was -96.7% (active) with LOX IMVI melanoma; -96.9% (active) with SK-MEL-28 melanoma; -87% (active) in the assay with SK-MEL-2 melanoma; -66.6% (active) in the assay on EKVX NSCLC; -97.4% (active) in the assay on SN12C renal; -99.5% (active) in the assay on UO-31 renal. The growth with TK-10 renal is -81.2% (active); in the assay with CAKI-1 renal, -93.4% (active); in the assay on A498 renal, -95.6% (active); in the assay on CCRF-CEM leukemia, -74.2% (active); in the assay with MOLT-4 leukemia, -60% (active).

`Cc1nn(-c2ccccc2)c(N2CCCCC2)c1/C=N/NC(=O)Cn1c(=O)sc2ccccc21`: the growth with HCT-15 colon was 61.3%; with SNB-75 CNS, 75%; in the assay on SNB-19 CNS, 70.9%; in the assay on U251 CNS it was 73.4%; with PC-3 prostate it was 61.7%; in the assay with SK-MEL-5 melanoma, 73.7%. In addition, the growth with UACC-62 melanoma is 64.3%; with LOX IMVI melanoma, 60.3%; with SK-MEL-28 melanoma, 114%; with SK-MEL-2 melanoma it was 88.9%; in the assay with EKVX NSCLC, 74.5%; in the assay with SN12C renal, 85%. For the same compound, the growth with UO-31 renal is 48.1%; in the assay with TK-10 renal it was 88.5%; with ACHN renal, 66.8%; with CAKI-1 renal it was 34.7%; in the assay with A498 renal, 80.7%; in the assay with CCRF-CEM leukemia it was 84.7%. For the same compound, the growth in the assay on MOLT-4 leukemia was 54.7%.

On to `NNC(=S)N/N=C/c1ccccn1`, for which the growth is 26.7% with HCT-15 colon; 59.6% in the assay with SNB-75 CNS; 48.3% in the assay on SNB-19 CNS; 28.4% in the assay on U251 CNS; 32.9% in the assay on PC-3 prostate; 30.2% in the assay with SK-MEL-5 melanoma. The growth with UACC-62 melanoma is 20.7%; in the assay with LOX IMVI melanoma, 13.2%; in the assay on SK-MEL-28 melanoma, 56.3%; in the assay on SK-MEL-2 melanoma, 59.6%; in the assay on EKVX NSCLC it was 31.6%; in the assay with SN12C renal it was 30%. The growth in the assay with UO-31 renal was 14.7%; with TK-10 renal, 46.9%; with ACHN renal it was 17%; in the assay with CAKI-1 renal, 14.2%; with A498 renal it was 70.4%; with CCRF-CEM leukemia, 12%. Besides, the growth in the assay on MOLT-4 leukemia is 12%.

With `O=C(CSc1nnc2sc(Nc3cccc(Cl)c3)nn12)c1ccc(F)cc1`, the growth in the assay with HCT-15 colon is 92.3%; with SNB-75 CNS, 104%; in the assay with SNB-19 CNS, 95.5%; with U251 CNS, 97.9%; in the assay on PC-3 prostate, 85%; in the assay on SK-MEL-5 melanoma, 98.5%. The growth in the assay with LOX IMVI melanoma was 91.7%; in the assay with SK-MEL-28 melanoma, 104%; with SK-MEL-2 melanoma, 102%; in the assay on EKVX NSCLC, 94.8%; with SN12C renal, 98.9%; in the assay on UO-31 renal it was 78.8%. For the same compound, the growth was 114% in the assay with TK-10 renal; 71.3% in the assay with CAKI-1 renal; 103% in the assay on A498 renal; 91.1% with CCRF-CEM leukemia; 71.3% with MOLT-4 leukemia.

With `O=C(CCCCl)NNc1nccc(Nc2ccc(S(=O)(=O)Nc3ccncc3)cc2)n1`, the growth in the assay on HCT-15 colon is 103%; in the assay on HT29 colon it was 102%; in the assay with SNB-75 CNS it was 93.2%; in the assay on SNB-19 CNS, 106%; in the assay with U251 CNS it was 103%; with SK-MEL-5 melanoma, 105%. Besides, the growth is 102% with UACC-62 melanoma; 98% in the assay with LOX IMVI melanoma; 107% with SK-MEL-28 melanoma; 105% with EKVX NSCLC; 102% in the assay on SN12C renal; 92.2% in the assay on UO-31 renal. Also, the growth is 85.8% in the assay with TK-10 renal; 104% in the assay on ACHN renal; 93.9% with CAKI-1 renal; 110% in the assay with A498 renal; 116% in the assay on CCRF-CEM leukemia; 112% in the assay with MOLT-4 leukemia.

`COc1ccc(-c2ccc(-c3ccc(C(=N)N)cn3)s2)cc1`: the growth was 19.9% in the assay with HCT-15 colon; 105% in the assay with SNB-75 CNS; 88.6% with SNB-19 CNS; 15.3% with U251 CNS; 65.5% in the assay on PC-3 prostate; 85% with SK-MEL-5 melanoma. The growth was 101% with UACC-62 melanoma; 55% in the assay with LOX IMVI melanoma; 109% in the assay on SK-MEL-28 melanoma; 104% in the assay on SK-MEL-2 melanoma; 95.6% with EKVX NSCLC; 86.7% in the assay with SN12C renal. Also, the growth in the assay on UO-31 renal is 81.2%; in the assay on TK-10 renal, 109%; in the assay on ACHN renal it was 92%; in the assay with CAKI-1 renal, 87.9%; with A498 renal, 98.8%; with CCRF-CEM leukemia, 4.28% (active). The growth with MOLT-4 leukemia is 49.1%.

`COc1cc(Nc2ncccc2NC(=O)c2cn(Cc3cccc(Oc4ccccc4)c3)nn2)cc(OC)c1`: the growth with HCT-15 colon is 68.7%; in the assay on SNB-75 CNS, 79.9%; in the assay on SNB-19 CNS, 79.6%; in the assay on U251 CNS, 80.2%; with PC-3 prostate, 66.5%; in the assay with SK-MEL-5 melanoma, 60%. The growth in the assay on UACC-62 melanoma was 65.5%; in the assay on LOX IMVI melanoma, 75.1%; with SK-MEL-28 melanoma, 83.3%; with SK-MEL-2 melanoma, 95.7%; with EKVX NSCLC, 75%; in the assay on SN12C renal it was 84.2%. In addition, the growth in the assay on UO-31 renal was 50.7%; with TK-10 renal it was 100%; in the assay with CAKI-1 renal it was 83.9%; in the assay on A498 renal, 76.2%; in the assay on CCRF-CEM leukemia, 84.5%; with MOLT-4 leukemia, 59.6%.

As to `CC1(C)OC(=O)C(=Cc2cccc(Br)c2)C(=O)O1`, the growth in the assay on HCT-15 colon was 108%; in the assay with SNB-75 CNS it was 94.4%; in the assay on SNB-19 CNS, 105%; in the assay on U251 CNS, 92.9%; in the assay with PC-3 prostate, 89.5%; in the assay on SK-MEL-5 melanoma, 94.8%. The growth in the assay on UACC-62 melanoma was 101%; in the assay with LOX IMVI melanoma, 101%; in the assay with SK-MEL-28 melanoma, 119%; with SK-MEL-2 melanoma, 103%; with EKVX NSCLC, 100%; in the assay with SN12C renal, 101%. Besides, the growth was 92.9% with UO-31 renal; 101% in the assay with TK-10 renal; 117% with ACHN renal; 100% with CAKI-1 renal; 94.2% with A498 renal; 93.2% in the assay on CCRF-CEM leukemia. Also, the growth in the assay with MOLT-4 leukemia is 89.9%.

For `COc1ccc2c(c1)c(-c1cc(-c3cn(C)c4ccc(OC)cc34)on1)cn2C`, the growth was 98.6% in the assay with HCT-15 colon; 97.8% with SNB-75 CNS; 94.5% in the assay with SNB-19 CNS; 93.7% in the assay on U251 CNS; 87.9% in the assay on PC-3 prostate; 81.2% with SK-MEL-5 melanoma. The growth was 90.7% with UACC-62 melanoma; 81.8% in the assay with LOX IMVI melanoma; 94.5% with SK-MEL-28 melanoma; 118% with SK-MEL-2 melanoma; 106% in the assay with EKVX NSCLC; 80.6% with UO-31 renal. Further, the growth in the assay on TK-10 renal is 126%; with ACHN renal, 89.9%; in the assay with CAKI-1 renal it was 92.8%; with A498 renal, 105%; in the assay on CCRF-CEM leukemia it was 91.3%; in the assay with MOLT-4 leukemia, 86.3%.

With `CCCCCCOC(=O)CC1=C(C)/C(=C/c2[nH]c(-c3ccc[nH]3)cc2OC)N=C1C`, the growth was -34.9% (active) in the assay with HCT-15 colon; -5.75% (active) in the assay with SNB-75 CNS; 12.8% with SNB-19 CNS; -68.8% (active) with U251 CNS; -23% (active) in the assay on PC-3 prostate; -92.1% (active) in the assay on SK-MEL-5 melanoma. In addition, the growth with UACC-62 melanoma is -64.5% (active); with LOX IMVI melanoma, -82% (active); in the assay on SK-MEL-28 melanoma, -64.9% (active); in the assay on SK-MEL-2 melanoma, -49.5% (active); with EKVX NSCLC it was -35% (active); in the assay with SN12C renal, -63% (active). Also, the growth in the assay with UO-31 renal was -86.9% (active); in the assay with TK-10 renal it was -24.9% (active); in the assay with ACHN renal it was -19.5% (active); in the assay on CAKI-1 renal, 0.637% (active); with A498 renal, -49.4% (active); with CCRF-CEM leukemia, -22.5% (active). Besides, in the assay with MOLT-4 leukemia, the growth was -30.3% (active).
